# Data from PubChem BioAssay AID540333 (Southern Research Specialized Biocontainment Screening …, 2011).
# About 320 (3.2%) of roughly 10,000 compounds were called active. For the sample, actives were picked, then their nearest neighbours and some compounds at random. Values without a mark were called inactive. No stated cut-off is given here; in the data, active means CPE inhibition mostly above about 9.1% (no sharp cut-off); inactive means mostly below about 7.2%.
# Assay: antivirals protecting cells from dengue CPE – CPE readout, HTS (AID 540333)
# Details: Dengue virus CPE inhibition in host cells, at 20 µM; stronger effect = higher value
row,SMILES,CPE inhibition
1,C=C(C)C1CC=C(C)/C(=N/NC(=O)c2cccc([N+](=O)[O-])c2)C1 (stereo unspecified),inactive
2,Fc1cccc2sc(Nc3nc4cc5c(cc4s3)OCO5)nc12,13.5% (active)
3,COC(=O)c1c(NC(NC(=O)C(C)C)C(Cl)(Cl)Cl)sc2c1CCC2 (stereo unspecified),13.8% (active)
4,CCOc1ccc(C(=O)Nc2ccc(-c3nc4ccccc4[nH]3)cc2)cc1[N+](=O)[O-],8.47% (active)
5,Cc1cc(C)cc(NC(=S)NCc2cccs2)c1,1.1%
6,CCOCCCNC(=O)/C(C#N)=C/c1ccc(-c2ccc(S(=O)(=O)N3CCOCC3)cc2)o1,0.33%
7,C#CCN(C(=O)Nc1ccccc1)c1ccccc1,inactive
8,O=C1C2C3C=CC(c4ccccc4)(C2C(=O)N1c1cccc(Cl)c1)C1C(=O)N(c2cccc(Cl)c2)C(=O)C31 (stereo unspecified),25.2% (active)
9,N#Cc1ccc(NC(=O)COC(=O)CCNS(=O)(=O)c2ccccc2)cc1,inactive
10,O=C(CCc1ccccc1)NCCSCc1c(F)cccc1Cl,inactive
11,COc1cccc(NCc2ccc([N+](=O)[O-])s2)c1,inactive
12,CCOc1cccc(OCCOCCN(C)C)c1,inactive
13,O=C(COc1cccc2c1CCN(Cc1ccc(Br)cc1)C2=O)NCc1ccco1,13.9% (active)
14,CC(C)N(C(=O)COC(=O)CNC(=O)c1ccc(Br)cc1)c1ccccc1,inactive
15,CC1(c2nnc(Cc3ccccc3)o2)CC(c2ccccc2F)=NO1 (stereo unspecified),inactive
16,CC(C)[C@H](NC(=O)c1ccccc1)C(=O)OCC(=O)N1CCCCCC1,1.74%
17,COc1ccc(C(=O)OC(C)C(=O)Nc2cc(C(F)(F)F)ccc2Cl)c(OC)c1OC (stereo unspecified),2.02%
18,O=C(COC(=O)C12CC3CC(CC(C3)C1)C2)Nc1nc2c(F)c(F)c(F)cc2s1,13.5% (active)
19,COC(=O)c1c(NC(=O)CN2CCC3(O)CCCCC3C2c2ccc(F)cc2)sc(C)c1C (stereo unspecified),27.5% (active)
20,COc1ccc(C(=O)NCc2nnc(SCC(=O)N3CCc4ccccc43)n2Cc2ccccc2)cc1,inactive
21,CC(C)(C)c1nnc(N/N=C/c2ccccc2)n(N)c1=O,2.69%

row,SMILES,CPE inhibition
1,Cc1ccc(-c2csc(NC(CO)c3nc4ccccc4n3CCOCCO)n2)cc1 (stereo unspecified),0.615%
2,Cc1ccccc1NC(=O)CSC1=NCCN1,inactive
3,O=C(COC(=O)C1(c2ccccc2F)CCCC1)Nc1ncc(C(F)(F)F)cc1Cl,0.45%
4,CCOc1ccccc1N(CC(=O)Nc1ccc(S(=O)(=O)N2CCOCC2)cc1)S(=O)(=O)c1ccc(Cl)cc1,0.98%
5,COc1ccc(NC(=O)CCC2CCCCC2)cc1S(=O)(=O)N1CCCCC1,11.6% (active)
6,COc1cc(C(=O)Nc2nc(-c3ccc(Cl)cc3)c(C)s2)ccc1OCC(=O)Nc1ccc(F)cc1,6.33%
7,CCOc1cc2c3c(c1)C1(C(=O)N3C(C)(C)CC2C)C(C#N)=C(N)N2C(=C1C#N)Nc1ccccc12 (stereo unspecified),2.12%
8,CCOC(=O)C1=C(Nc2ccccc2)CC(C)(O)C(C(=O)OCC)C1c1ccccc1 (stereo unspecified),0.14%
9,COc1ccc(C(=O)N[C@H](C(=O)Nc2nc3c(s2)CCCC3)C(C)C)cc1,18.9% (active)
10,COc1cc(C=Nc2cccc([N+](=O)[O-])c2C)ccc1OC(C)=O,4.63%
11,CCOC(=O)c1c(C)[nH]c(C)c1C(=O)CSc1nc2ccccc2c(=O)n1-c1ccc(C)cc1,inactive
12,c1nc(N2CCC3(CC2)OCCO3)c2[nH]cnc2n1,inactive
13,COc1ccc(C(=O)N[C@H](C(=O)OCC(=O)NC(=O)c2cccn2C)C(C)C)cc1,inactive
14,COc1cccc(C(=O)NC(=S)Nc2ccc(N(C)C)cc2)c1,inactive
15,O=C(CSc1ccccc1)Nc1cc(Cl)ccc1Oc1ccccc1,3.48%
16,COc1cccc(-c2c(-c3cc(OC)cc(OC)c3)n(C)c3ccc(-c4cccc5[nH]ccc45)cc23)c1,4.01%
17,O=C(NC(=S)Nc1cccc(NC(=O)c2ccccc2)c1)c1cccc([N+](=O)[O-])c1,0.91%
18,Cc1ccc(NC(=O)CCNC(=O)c2ccccc2Cl)cc1S(=O)(=O)N(C)C,0.01%
19,Cc1ccc(S(=O)(=O)N(C)Cc2ccc(C(=O)N/N=C/c3ccc(OC(F)F)cc3OC(F)F)cc2)cc1,2.12%
20,COc1ccc(CNc2nc(-c3ccccc3)nn2C(=O)c2ccc([N+](=O)[O-])cc2)cc1,inactive
